Source: PubChem BioAssay AID652115 (Broad Institute, 2013)
Among all 330,000 compounds or so, about 3,800 (1.2%) were called active. The sample holds actives, similar compounds and a random draw of the others, so the mix is not that of the screen. Unmarked numbers belong to inactive results. Rule as the data show it: active = inhibition above about 15%; inconclusive = no clear call, values can overlap the other calls; inactive = below that.

Target: NAD-dependent protein deacylase sirtuin-5, mitochondrial (Homo sapiens) (UniProt Q9NXA8)
Assay: SIRT5 desuccinylase inhibitors, primary screen, biochemical, fluorescence imaging, single point, set 5 (AID 652115)
Conditions: Purified SirT5, succinyl-peptide AMC, trypsin-coupled fluorescence; at 15 µM; stronger effect = higher value

Chain of NAD-dependent protein deacylase sirtuin-5, mitochondrial (Homo sapiens) (Q9NXA8 whole entry, looked up): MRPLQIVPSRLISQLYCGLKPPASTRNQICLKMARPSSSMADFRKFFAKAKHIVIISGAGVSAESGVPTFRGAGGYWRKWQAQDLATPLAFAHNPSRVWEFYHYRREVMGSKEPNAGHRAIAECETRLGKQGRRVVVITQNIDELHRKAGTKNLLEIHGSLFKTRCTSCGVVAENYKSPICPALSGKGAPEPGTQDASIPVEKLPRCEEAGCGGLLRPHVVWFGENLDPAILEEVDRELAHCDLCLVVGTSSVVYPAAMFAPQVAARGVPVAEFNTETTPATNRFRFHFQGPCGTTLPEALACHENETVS

| Compound | inhibition |
| --- | --- |
| CC(C)C(=O)Nc1ccc2c3c(cccc13)CC2 | 18.7% (active) |
| O=C(Cc1cccnc1)N[C@H]1CC[C@H](CCn2cc(-c3ccccc3F)nn2)O[C@H]1CO | -1.27% |
| O=C(Cc1ccccc1)N[C@H]1C=C[C@H](CC(=O)N2CCCCC2)O[C@@H]1CO | 1.42% |
| CCOc1ccc(/C=C2\SC(=S)N(NC(=O)c3ccncc3)C2=O)cc1OC | -1.31% |
| Cc1ccc(S(=O)(=O)NC[C@H]2CC[C@@H]3[C@@H](CN3Cc3ccccc3C(=O)O)O2)cc1 | -3.22% |
| COc1ccccc1NC(=O)Nc1ccc2c(c1)OC[C@H](C)NC[C@H](C)[C@@H](OC)CN(C)C2=O | 6.5% |
| CCCNC(=O)C[C@@H]1CC[C@H]2[C@H](COc3ccc(NC(=O)CCC)cc3C(=O)N2C)O1 | -0.672% |
| CC(C)NC(=O)Nc1ccc2c(c1)C(=O)N([C@@H](C)CO)C[C@H](C)[C@H](CN(C)S(=O)(=O)c1ccc(Cl)cc1)OCCCC[C@H](C)O2 | 4.57% |
| COc1ccccc1-c1ccc([C@H]2[C@H](CO)N(C(=O)C3CC3)C23CN(C(C)=O)C3)cc1 | 2.52% |
| COc1ccccc1NC(=O)CCCc1c[nH]c2ccccc12 | -1.4% |
| C[C@H]1CN([C@@H](C)CO)C(=O)c2cc(-c3cccnc3)cnc2O[C@@H]1CN(C)C(=O)C1CC1 | -5.02% |
| N#C[C@H]1[C@H](c2ccc(-c3cccc(F)c3)cc2)[C@@H](CO)N1C(=O)NC1CCCC1 | 3.71% |
| CC(=O)Nc1ccc(CNc2nc(NCCN(C)C)nc3cc(-c4ccccc4)sc23)cc1 | 2.52% |
| COCC(=O)N(C)C[C@@H]1Oc2cc(C#CCC(C)C)ccc2S(=O)(=O)N([C@@H](C)CO)C[C@@H]1C | 15.3% (active) |
| C[C@H]1CN([C@@H](C)CO)C(=O)Cc2cc(NC(=O)Nc3ccc4c(c3)OCO4)ccc2O[C@H]1CN(C)CC1CC1 | -1.18% |
| CN1c2ccc(-c3ccccc3F)cc2[C@H]2[C@H](CCN2C(=O)Cc2ccccn2)[C@H]1CO | 2.91% |
| Cc1ccc(S(=O)(=O)N(C)C[C@@H]2Oc3ccc(N(C)C)cc3C(=O)N([C@@H](C)CO)C[C@H]2C)cc1 | -7.63% |
| O=C(C[C@H]1CC[C@H]2[C@@H](COC[C@@H](O)CN2C(=O)c2ccc3c(c2)OCO3)O1)NC1Cc2ccccc2C1 | -1.48% |
| O=C(NC1CCCC1)[C@H]1[C@H](CO)[C@H]2Cn3c(ccc(-c4ccccc4F)c3=O)[C@@H]1N2C(=O)CC1CC1 | -18.6% |
| COC(=O)C[C@H]1CC[C@H]2[C@@H](COc3ccc(NC(=O)C4CC4)cc3C(=O)N2C)O1 | 4.29% |
| CN(C)C(=O)c1ccc(-c2ccc(C3[C@@H]4CN(C(=O)Nc5ccccc5)C[C@H]3N4)cc2)cc1 (some centres undefined) | -1.69% |
| C[C@@H]1CN([C@H](C)CO)S(=O)(=O)c2ccc(C#CCC3CCCC3)cc2O[C@H]1CN(C)C(=O)CC1CC1 | 9.26% |
| COc1ccc2c3c([nH]c2c1)[C@H](CO)N(Cc1ccccc1)CC31CCN(C(=O)c2ccccn2)CC1 | -0.283% |
| Cc1nc(N2[C@H](CO)[C@H](c3ccccc3)[C@H]2CNCC2CCCCC2)sc1C | 5.49% |
| CCc1nnc(NS(=O)(=O)c2ccc(NC(=S)NC(=O)/C=C/c3cccs3)cc2)s1 | 9.43% |

| Compound | inhibition |
| --- | --- |
| COc1cccc(S(=O)(=O)N2C[C@@H](O)COC[C@@H]3O[C@H](CC(=O)N4CCN(C)CC4)CC[C@H]32)c1 | -10.1% |
| O=S(=O)(c1ccc(F)cc1)N1CC[C@@H]2[C@@H](CO)Nc3ccc(-c4ccccc4F)cc3[C@@H]21 | 7.3% |
| COc1cccc(S(=O)(=O)N(C)C[C@@H]2Oc3cc(C4=CCCCC4)ccc3S(=O)(=O)N([C@H](C)CO)C[C@H]2C)c1 | 37.3% (active) |
| CC(C)(O)C#Cc1ccc(CNC[C@H]2O[C@@H](n3cnc4c(=O)[nH]c(N)nc43)[C@H](O)[C@@H]2O)s1 | -5.95% |
| Cc1cccc(S(=O)(=O)N2C[C@@H]3[C@H](c4ccccc42)[C@@H](CO)N3C(=O)c2ccccc2)c1 | 2.62% |
| CCOC(=O)Cc1ncccc1C(=O)Nc1ccc(OC(F)(F)F)cc1 | -0.166% |
| CC(=O)NCc1ccc(-c2csc(NC(=O)CCCc3nc4ccccc4c(=O)[nH]3)n2)cc1 | -2.85% |
| NC(=O)c1ccc(Nc2ccc3c(c2)CCC3)c([N+](=O)[O-])c1 | 28.4% (active) |
| C[C@H](CO)N1C[C@H](C)[C@H](CN(C)Cc2ccc(C(F)(F)F)cc2)Oc2ccc(NS(C)(=O)=O)cc2C1=O | 21.5% (active) |
| C[C@H]1CN([C@@H](C)CO)C(=O)c2cc(NC(=O)Cc3cn(C)c4ccccc34)ccc2O[C@@H]1CN(C)Cc1ccc(Cl)c(Cl)c1 | 22.6% (active) |
| C[C@H]1CN([C@@H](C)CO)C(=O)c2ccccc2-c2ccccc2CO[C@H]1CN(C)C(=O)Nc1ccc(-c2ccccc2)cc1 | 16.8% (active) |
| COc1ccc(CN(C)C[C@H]2Oc3ccc(NC(=O)Cc4ccccc4)cc3CC(=O)N([C@@H](C)CO)C[C@@H]2C)cc1 | 3.47% |
| COC(=O)C[C@@H]1C[C@@H]2c3cc(NC(=O)NC4CCCC4)ccc3O[C@@H]2[C@@H](CO)O1 | -3% |
| CCOC(=O)CN1C(=O)C(O)(CC(=O)c2ccccn2)c2ccccc21 (centres undefined) | -3.62% |
| C[C@@H]1CN([C@@H](C)CO)S(=O)(=O)c2ccc(C#CCC3CCCC3)cc2O[C@@H]1CN(C)C | 2.36% |
| CC=Cc1ccc2n(c1=O)C[C@H]1[C@H](CO)[C@@H](C(=O)N3CCCCC3)N(Cc3ccccn3)[C@@H]21 (mixture of isomers) | 3.91% |
| C=CCC[C@@H](Cc1ccc(F)cc1)C(=O)OC[C@@H](C)NC(=O)[C@H](CC=C)CC(=O)N(CCO)Cc1ccccc1 | -0.88% |
| CC1c2nc3ccccc3n2C(CC(=O)NCCCN2CCOCC2)C(=O)N1Cc1ccccc1 (centres undefined) | 112% (active) |
| COc1ccc(CN(C)C[C@H]2Oc3c(NS(=O)(=O)c4ccc(C)cc4)cccc3C(=O)N([C@@H](C)CO)C[C@@H]2C)cc1 | -2.22% |
| NC1=C([N+](=O)[O-])C(c2ccccc2)C2=C(CCCC2=O)O1 (centres undefined) | 15.7% (active) |
| CN(C)C(CNC(=O)c1cc2ccccc2o1)c1ccccc1 (centres undefined) | -2.25% |
| CC(C)(C)OC(=O)Nc1ccc([C@@H](NC(=O)OC(C)(C)C)C(=O)OC(C)(C)C)cc1 | 4.38% |
| CN(C)CC(=O)Nc1ccc2c(c1)[C@H]1C[C@H](CC(=O)NCc3ccccn3)O[C@@H](CO)[C@H]1O2 | -6.14% |
| CO[C@H]1CC[C@H]2CCOc3c(C#N)cccc3C(=O)N(C)CC3(CCCCC3)CC(=O)N(C)C[C@@H]1O2 | -0.489% |
